Consider 40 compounds from PubChem BioAssay (Tox21).

Structures are written as SMILES. Results filed as inconclusive are left out. Values without a mark were called inactive. Calls of active or inactive are those of the source. Calls come from the whole dose curve; as a rule, active = well fitted cell-killing curve with a large enough effect in the repeat runs; inconclusive = weak or mixed curves, or effect the other way; inactive = no such curve, though single readings can be large or run the other way.
% is set by controls: 0 for no effect and ±100 for the full control effect; potency is the fitted concentration of half-maximal effect.

This experiment in a line: qHTS assay to identify small molecule agonists of the farnesoid-X-receptor (FXR) signaling pathway - cell viability counter screen (AID 743218). Note: nearly all actives have a fitted effect of over 45% in size. The settings on record: FXR-bla HEK293T viability, CellTiter-Glo luminescence, 16 h; series mostly up to 62.6 µM; viability change, negative = cytotoxic: at the top concentration. An excerpt:
U.S. Tox21 Program National Center for Advancing Translational Sciences [NCATS] NIH Chemical Genomics Center [NCGC] U.S. Environmental Protection Agency [EPA] National Institutes of Environmental Health Sciences [NIEHS] National Toxicology Program [NTP] U.S. Food and Drug Administration [FDA] Tox21 Assay Overview: The farnesoid-X-receptor (FXR), a nuclear hormone receptor, is highly expressed in liver, intestine, kidney and adrenal cortex. Natural ligands of FXR are the bile acids (Cholic acid, Chenodeoxy cholic acid etc). FXR is an important regulator of diverse metabolic pathways, including the bile acid homeostasis, lipid and glucose metabolisms. FXR regulates the expression of target genes by binding either as a monomer or as a heterodimer with the retinoid X receptor (RXR). Numerous studies have reported that FXR exerts protective function during cholestasis, diabetes, liver regeneration, and cancer. To identify compounds that activate FXR signaling, GeneBLAzer FXR-UAS-bla HEK 293T cell line (Invitrogen, Carlsbad, CA) containing a beta-lactamase reporter gene under the control of a UAS response element was used to screen the Tox21 10K compound library. The cytotoxicity of the Tox21 compound library against the FXR-bla cell line was tested in parallel by measuring the cell viability using CellTiter-Glo assay in the same wells.
Tox21 Assay Protocol Summary: FXR-bla cells were dispensed at 5000 cells/5uL/well in 1536-well black wall/clear bottom plates using a Multidrop Combi (Thermo Fisher Scientific, Waltham, MA) dispenser. After the assay plates were incubated at 37 C and 5% CO2 for 5 h, 23 nL of compounds dissolved in DMSO, positive controls or DMSO only was transferred to the assay plate by a Pintool station (Kalypsys, San Diego, CA). The assay plates were incubated at 37C for 16 h. After 1 uL of LiveBLAzerTM B/G FRET substrate was added using a Bioraptr Flying Reagent Dispenser (FRD) workstation (Beckman Coulter, Indianapolis, IN), the plates were incubated at room temperature for 2 h, and fluorescence intensity was measured by an Envision plate reader (PerkinElmer, Shelton, CT). For cell viability readout that measures cytotoxicity, 4uL/well of CellTiter-Glo reagent was added into the assay plates using a Bioraptr FRD. After 30 min incubation at room temperature, the luminescence intensity in the plates was measured using a ViewLux plate reader (PerkinElmer).
Regarding `CC[C@@H](CO)NCCN[C@@H](CC)CO`, the “viability change, negative = cytotoxic” value was -3.28%.

With `CC[C@H]1OC(=O)[C@H](C)[C@@H](O[C@H]2C[C@@](C)(OC)[C@@H](O)[C@H](C)O2)[C@H](C)[C@@H](O[C@@H]2O[C@H](C)C[C@H](N(C)C)[C@H]2O)[C@](C)(O)C[C@@H](C)C(=O)[C@H](C)[C@@H](O)[C@]1(C)O`, the “viability change, negative = cytotoxic” value was -25.4%.

Take `Cc1ccc(N(CC2=NCCN2)c2cccc(O)c2)cc1`: the “viability change, negative = cytotoxic” value was -21.8%.

In the case of `CNC1CCCN(c2c(F)cc3c(=O)c(C(=O)O)cn(C4CC4)c3c2OC)C1` (stereo not given), the “viability change, negative = cytotoxic” value was 3.85%.

As for `C=Cc1ccc(OC(C)=O)cc1`, the “viability change, negative = cytotoxic” value was 5.87%.

Turning to `CC(CO)(CO)C(=O)O`, the “viability change, negative = cytotoxic” value was 12.9% [at 81.1 µM].

Consider `O=C(NS(=O)(=O)/C=C/c1ccccc1)c1ccc(F)cc1Cl`, for which the “viability change, negative = cytotoxic” value is -4.86%.

Regarding `CC(O)Cn1cnc2c1c(=O)n(C)c(=O)n2C` (stereo not given), the “viability change, negative = cytotoxic” value was -5.08%.

Turning to `CC(=O)OCC(C)C`, the “viability change, negative = cytotoxic” value was -4.22%.

`N[C@@H](Cc1cc(I)c(O)c(I)c1)C(=O)O`: the “viability change, negative = cytotoxic” value was 11.4%.

For the compound `C[C@@H]1[C@H](O)[C@@H](C)/C=C/C=C\C=C\C=C\C=C\C=C\C=C\[C@H](O[C@@H]2O[C@H](C)[C@@H](O)[C@H](N)[C@@H]2O)C[C@@H]2O[C@](O)(C[C@@H](O)C[C@@H](O)[C@H](O)CC[C@@H](O)C[C@@H](O)CC(=O)O[C@H]1C)C[C@H](O)[C@H]2C(=O)O` (stereo in doubt), the “viability change, negative = cytotoxic” value was -2.04%.

As for `C[C@@H]1C[C@H]2[C@@H]3CCC4=CC(=O)C=C[C@]4(C)[C@@]3(F)[C@@H](O)C[C@]2(C)[C@@]1(O)C(=O)COP(=O)(O)O`, the “viability change, negative = cytotoxic” value is 4.56%.

Take `Cc1cc([N+](=O)[O-])ccc1N`: the “viability change, negative = cytotoxic” value is 5.91%.

For `CC(=O)c1ccc[nH]1`, the “viability change, negative = cytotoxic” value is -1.87%.

Take `O=C(O)/C=C/c1ccc(O)c(O)c1`: the “viability change, negative = cytotoxic” value was -1.87% [at 81.1 µM].

`CC(=O)OC(C)C[N+](C)(C)C` (stereo not given): the “viability change, negative = cytotoxic” value is 15.2%.

For `CC/C=C\C/C=C\C/C=C\CCCCCCCC(=O)OCC`, the “viability change, negative = cytotoxic” value is 11.8% [at 81.1 µM].

In the case of `CC(C)COC(=O)c1ccc(O)cc1`, the “viability change, negative = cytotoxic” value was 20.3%.

Turning to `c1ccc2sc(SSc3nc4ccccc4s3)nc2c1`, the “viability change, negative = cytotoxic” value was -15.2% [at 29.1 µM].

`O=C(c1ccccc1)C1CCC1`: the “viability change, negative = cytotoxic” value was -0.504%.

In the case of `CC(=O)OCC(=O)[C@@]1(OC(C)=O)[C@@H](C)C[C@H]2[C@@H]3C[C@H](F)C4=CC(=O)C=C[C@]4(C)[C@@]3(F)[C@@H](O)C[C@@]21C`, the “viability change, negative = cytotoxic” value is 3.9%.

In the case of `Cc1ccc(N(CCO)CCO)cc1`, the “viability change, negative = cytotoxic” value is -9.36%.

On to `O=S(=O)(O)CO`, for which the “viability change, negative = cytotoxic” value was 5.14%.

Consider `CNS(=O)(=O)c1cc(C(=O)N2CCC(CCN3C4CCC3CC(n3c(C)nc5ccccc53)C4)(c3cccc(F)c3)CC2)c(Cl)cc1F` (stereo not given), for which the Potency was 7.76 µM (active).

For `CCCCCCCCCCCCCCCCCC(=O)OCC(CC)CCCC` (stereo not given), the “viability change, negative = cytotoxic” value was 0.206%.

For the compound `CC(C)(C(=O)c1cccnc1)c1cccnc1`, the “viability change, negative = cytotoxic” value was 8.49%.

On to `CC(C)(C)C1(CCc2ccc(Cl)cc2)CO1` (stereo not given), for which the “viability change, negative = cytotoxic” value was 1.19%.

With `Cc1ccc(Cl)cc1N`, the “viability change, negative = cytotoxic” value is 17% [at 81.1 µM].

In the case of `CCN(Cc1cccc(S(=O)(=O)O)c1)c1ccc(C(=C2C=CC(=[N+](CC)Cc3cccc(S(=O)(=O)O)c3)C=C2)c2ccccc2S(=O)(=O)[O-])cc1`, the “viability change, negative = cytotoxic” value was -21.6%.

As to `CCNc1nc(N)nc(Cl)n1`, the “viability change, negative = cytotoxic” value was 4.09%.

In the case of `Cc1cn([C@H]2C[C@H](F)[C@@H](CO)O2)c(=O)[nH]c1=O`, the “viability change, negative = cytotoxic” value was 21.9%.

As to `O=C(c1ccccc1)c1ccc(O)cc1`, the “viability change, negative = cytotoxic” value was -3.68% [at 81.1 µM].

Consider `CC(=O)OCCC1CCCCC1`, for which the “viability change, negative = cytotoxic” value was -0.822%.

Turning to `CC(C)(C)C(O)/C=C/c1ccc2c(c1)OCO2` (stereo not given), the “viability change, negative = cytotoxic” value was 1.48%.

Regarding `CCOC(=O)Oc1ccc(CCNC(=O)[C@H](CCSC)NC(C)=O)cc1OC(=O)OCC`, the “viability change, negative = cytotoxic” value is -13.7%.

`O=C(O)CO`: the “viability change, negative = cytotoxic” value is -14.6%.

`O=C(Oc1ccccc1)c1ccc2ccccc2c1O`: the “viability change, negative = cytotoxic” value was 21.2%.

For `CCOc1ncc(F)c(=O)[nH]1`, the “viability change, negative = cytotoxic” value is -0.287%.

`CCCC(=O)OC(=O)CCC`: the “viability change, negative = cytotoxic” value is 28% [at 81.1 µM].

For `O=C(O)CCC(=O)OC[C@@H](NC(=O)C(Cl)Cl)[C@H](O)c1ccc([N+](=O)[O-])cc1`, the “viability change, negative = cytotoxic” value is 6.04%.
